Holding throughout (experiment): NCI-60 one-dose screen, 48 h (100 = growth as untreated, 0 = no growth, -100 = all killed)
Conditions in all cases: 10 µM unless noted

The subject of test [1] is SR leukemia.
Test [2] concerns RPMI-8226 leukemia.
Test [3] concerns OVCAR-8 ovarian.
Test [4] deals with OVCAR-5 ovarian.
Test [5] relates to OVCAR-4 ovarian.
Test [6] has as its system SK-OV-3 ovarian.
The test system of test [7] is IGROV1 ovarian.
Test [8] has as its system OVCAR-3 ovarian.
Test [9] concerns HS 578T breast.
Test [10] has as its system NCI/ADR-RES ovarian.
Test [11] relates to T-47D breast.
In test [12] the test system is BT-549 breast.
Test [13] has as its system MDA-MB-435 melanoma.
In test [14] the test system is SW-620 colon.
The test system of test [15] is MCF7 breast.
Test [16] relates to HCT-116 colon.
Test [17] concerns HCC-2998 colon.
The subject of test [18] is KM12 colon.

About 83,000 compounds went through this panel and 20% of them were active in at least one assay; those are over-represented in the sample as a whole.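 Plates (96-well) were seeded with cells, treated with compound at one concentration, and incubated for 48 hours before percent growth was determined.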 A number with no mark means an inactive call. The source made the active and inactive calls. The calls were made as follows: active = growth percent below 10; inactive = the rest.

Take `CC1(C)CC(O)CCCCCCOc2c(CN)cccc2NC(=O)c2nc(cnc2N)-c2ccc(cc2)S1(=O)=O` (centres undefined): the growth was -16.8% (active) in test [1]; -41.5% (active) in test [2]; 23.5% in test [3]; 68.4% in [4]; -22.1% (active) in test [5]; 44.9% in test [6]. For the same compound, the growth in test [7] is 9.31% (active); in [8], -5.21% (active); in test [9], 13.2%; in [10], 67.1%; in test [11], 66.2%; in [12], 28.2%. Besides, the growth in test [13] was 20%; in test [14], -6.55% (active); in [15], -16% (active); in [16], -63.6% (active); in test [17], 28.6%; in test [18] it was -10.7% (active).
For the compound `COc1c(Cl)c2c(c(OC)c1OC)-c1ccc(SC)c(=O)cc1[C@@H](NC(=O)OCC(F)(F)F)CC2`, the growth is -0.191% (active) in test [1]; 2.59% (active) in [2]; 20% in test [3]; 35% in test [4]; 39.6% in test [5]; 48.2% in [6]. Further, the growth in test [7] was 13.5%; in test [8] it was -14.2% (active); in [9], 12.1%; in test [10], 14.6%; in test [11], 43.1%; in test [12], 5.25% (active). Also, the growth in test [13] was -36.9% (active); in [14], 21.9%; in test [15] it was 14.8%; in [16], 1.82% (active); in test [17] it was 21.6%; in test [18] it was 10.4%.
As for `c1ccc2c(-c3nccs3)c[nH]c2c1`, the growth in [1] is 86%; in [2], 104%; in test [3] it was 106%; in [4], 97.3%; in test [5], 110%; in [6], 99.7%. Besides, the growth in test [7] was 101%; in [8], 103%; in test [9], 98.3%; in [10], 103%; in [11], 96.3%; in test [12], 86.6%. Moreover, the growth in test [13] is 101%; in test [14], 99.1%; in test [15], 79.8%; in test [16] it was 95.7%; in test [17] it was 107%; in test [18], 96.3%.
For `N#C/C(=C\c1ccc(Cl)cc1)n1nnc2cc(F)c(F)cc21`, the growth in test [1] is 5.64% (active); in [2], -34.1% (active); in test [3] it was 13.3%; in [4], 22.2%; in [5] it was 17.6%; in [6], 88.7%. Also, the growth in test [7] is 6.69% (active); in [8] it was -0.889% (active); in test [9], 13.6%; in test [10] it was 17.6%; in test [11], 19.8%; in test [12], 11.7%. Besides, the growth was 5.95% (active) in [13]; -15% (active) in test [14]; 12% in test [15]; -11.6% (active) in test [16]; 16.8% in test [17]; 16.2% in test [18].
Turning to `CC(C)(C)c1cc(/C=N/NC(=O)c2ccccc2NC(=O)c2cccs2)c(O)c(C(C)(C)C)c1`, the growth in test [1] is -27.2% (active); in [2] it was 32.5%; in test [3], 10.1%; in [4], 67.7%; in [5], -34.6% (active); in [6], 31.8%. The growth in test [7] was 36.3%; in test [8] it was 6.92% (active); in test [9], 71.5%; in test [10], 18.8%; in test [11], 29.4%; in test [12], 57.4%. In addition, the growth in [13] was 51.8%; in test [14], 17.1%; in test [15], 18.1%; in test [16], 9.85% (active); in test [17], 30.9%; in test [18] it was 25.6%.
Consider `Clc1ccc(-c2ccc(CNCC3CCNCC3)o2)c(-c2ccccc2)c1`, for which the growth in [1] is -60.9% (active); in test [2] it was -54.4% (active); in [3] it was -66.9% (active); in test [4], -90.6% (active); in test [5], -38.2% (active); in test [6] it was 45.4%. For the same compound, the growth in [7] was -64% (active); in test [8], -79.9% (active); in test [9], -49.8% (active); in test [10], -32.5% (active); in test [11], -75.2% (active); in test [12], -5.56% (active). Also, the growth is -92% (active) in [13]; -85.9% (active) in test [14]; -73.9% (active) in test [15]; -87.2% (active) in test [16]; -77.6% (active) in test [17]; -84.2% (active) in [18].
Turning to `COc1cc2cc(CN3CCN(c4nccc(-c5ccc6ccccc6c5)n4)CC3)c(=O)[nH]c2cc1OC`, the growth is -23.1% (active) in [1]; 61.2% in test [2]; 28.9% in [3]; 102% in test [4]; 53.4% in test [5]; 99.6% in test [6]. For the same compound, the growth was 92% in test [7]; 39% in test [8]; 95.4% in [9]; 85.9% in test [10]; 81.5% in [11]; 95.6% in [12]. The growth in [13] was 91.1%; in test [14], -55% (active); in [15], 42.8%; in [16] it was -25.4% (active); in test [17], 101%; in test [18], 83.4%.
Consider `CC(=O)Nc1ccc(-n2cnc3cc(-c4ccc(OCCN5CCCCC5)cc4)ccc32)cc1`, for which the growth in test [1] is -9.89% (active); in [2] it was 54%; in [3], 87.1%; in test [4], 104%; in test [5], 82.6%; in test [6], 139%. In addition, the growth is 97.4% in test [7]; 98.4% in test [8]; 95.3% in test [9]; 97.2% in test [10]; 107% in [11]; 99.4% in [12]. For the same compound, the growth is 102% in test [13]; -29% (active) in test [14]; 70.6% in test [15]; -51.2% (active) in test [16]; 119% in test [17]; 29% in test [18].
